# Assay outcomes from PubChem BioAssay.
# This is a sample that favours compounds with a hit; in the whole collection about 2.5% have one here.
# MEKK2 WT-MEK5 – raises or lowers MEK5 binding to wildtype human MEKK2 PB1 domain. bead flow cytometry, Alexa488-MEK5 binding to MEKK2 WT; actives lie on both sides. hit rate 1.1% among 290,000. binding response (% of control), % at 10 µM; in the data active = binding response below about 67% or above about 130%
# GRK2 aptamer HTS – inhibitors of human GRK2 displacing RNA aptamer. AID 488847. P25098. hit rate 0.59% among 330,000. bead flow cytometry, FAM-aptamer displacement from GRK2. inhibition of aptamer binding, % at 10 µM;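 active = inhibition of aptamer binding above 40%, roughly 3 SD of noise, on plates passing a quality check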;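 also: median bead fluorescence of bound FAM aptamer so fluorescent compounds give negative values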
# MEKK3 PB1 HTS – modulators (inhibitors or enhancers) of MEK5 binding to human MEKK3 PB1 domain; bead-based flow cytometry, Alexa488-MEK5 binding to MEKK3; actives lie on both sides; 0 = blocked by unlabeled MEK5, 100 = vehicle; AID 1529; hit rate 1.4% among 290,000; Q99759; binding response (% of control), % at 10 µM;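 active = binding response more than 3 SD above or below the average of its plate-row segment, actives on both sides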;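 also: Alexa488 bead fluorescence after subtracting the streptavidin-only scavenger bead signal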
# Target sequence (Q99759 whole entry, looked up, the tested form may be a part): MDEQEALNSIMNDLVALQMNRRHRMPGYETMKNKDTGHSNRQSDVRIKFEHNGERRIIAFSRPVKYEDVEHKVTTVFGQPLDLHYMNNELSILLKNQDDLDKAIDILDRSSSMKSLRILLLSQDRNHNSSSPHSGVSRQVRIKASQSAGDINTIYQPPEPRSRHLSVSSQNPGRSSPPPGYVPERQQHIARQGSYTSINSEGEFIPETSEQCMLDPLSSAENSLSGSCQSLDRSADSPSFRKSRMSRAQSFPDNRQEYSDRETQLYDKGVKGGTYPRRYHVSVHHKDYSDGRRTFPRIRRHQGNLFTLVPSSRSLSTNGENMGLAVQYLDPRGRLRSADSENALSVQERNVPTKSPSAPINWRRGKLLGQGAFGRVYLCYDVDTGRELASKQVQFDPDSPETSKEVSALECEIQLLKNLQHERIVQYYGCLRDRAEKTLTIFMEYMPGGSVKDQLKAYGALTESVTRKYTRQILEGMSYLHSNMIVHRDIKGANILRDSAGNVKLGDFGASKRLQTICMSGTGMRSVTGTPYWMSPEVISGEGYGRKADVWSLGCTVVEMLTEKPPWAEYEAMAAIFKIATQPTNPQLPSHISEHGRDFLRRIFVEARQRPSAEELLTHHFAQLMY
# MEKK2mut PB1 HTS – signal of MEK5 binding to mutant human MEKK2 PB1 domain; bead flow cytometry, Alexa488-MEK5 binding to MEKK2 mutant; percent response, % at 10 µM; hit rate 0.35% among 290,000; AID 1530; in the data active = percent response above about 24%, passing the limit was not always enough
# Active calls of the source: *; · = no result given; [ ] = remark or other dose.
SMILES,MEKK2 WT-MEK5,GRK2 aptamer HTS,MEKK3 PB1 HTS,MEKK2mut PB1 HTS
O=C(OCC(=O)c1ccc(Cl)cc1Cl)c1cnccn1,95,1,96,-5
O=[N+]([O-])c1ccc(N/N=C\c2ccccc2OCc2ccccc2)cc1,9.0*,0,96,9
CCO[C@H]1OC(C(=O)NC2CC2)=C[C@@H](c2c[nH]c3ccccc23)[C@@H]1CCCO,87,1,92,5
CCC(C)(C)c1ccc(OCCCC[n+]2cccc(C)c2C)c(C(C)(C)CC)c1,170*,·,75,41
COc1cc(/C=C/C(=O)O)cc(S(=O)(=O)N2CCc3ccccc3C2)c1OC,104,4,105,0
CCn1c(=O)c(C(=O)Nc2nc3ccccc3[nH]2)c(O)c2ccccc21,100,81*,97,-3
C=CCNC(=O)/C(C#N)=C/c1ccccc1[N+](=O)[O-],4.0*,1,98,19
COc1cc(/C=N/NC(=O)c2cc(O)cc(O)c2)ccc1OC(=O)c1ccccc1,80,44*,85,-10
CS(=O)(=O)c1ccccc1-c1csc(N2CCC(C(N)=O)CC2)n1,·,0,·,·
CCN(/N=C/C=C/c1ccccc1)c1cc(=O)n(C)c(=O)[nH]1,123,0,97,19
CSc1ccccc1NC(=O)COC(=O)/C=C/c1ccco1,·,41*,·,·
CCn1c(C)nc2cc(C(=O)NNC(=O)CN(C)S(=O)(=O)c3ccc(NC(C)=O)cc3)ccc21,·,100*,·,·
COc1ccc(S(=O)(=O)N2CCN(Cc3cccc(Cl)c3)CC2)cc1,96,1,100,-3
O=C(O)c1ccccc1NS(=O)(=O)c1cccc(C(F)(F)F)c1,99,0,95,3
c1coc(CNc2nc(N3CCCCC3)nc3ccccc23)c1,120,0,101,14
O=C(CCc1ccccc1)Nc1ccnn1C1CCN(C/C=C/c2ccccc2)CC1,126,0,108,27*
CC(C)(C)C(=O)Nc1nnc(SCc2ccc(F)cc2)s1,98,2,100,-1
Cc1ccc(C(NC(=O)Nc2ccccn2)C(Cl)(Cl)Cl)cc1F (stereo not drawn),101,0,100,2
O=C(COc1cccc(C(F)(F)F)c1)NNC(=O)Cc1ccc(S(=O)(=O)N2CCOCC2)s1,·,4,·,·
O=C(O)C1CCCCC1C(=O)Nc1ccc(S(=O)(=O)N2CCCCC2)cc1 (stereo not drawn),91,3,102,-1
CC(Nc1ncnc2sccc12)c1ccccc1 (stereo not drawn),107,0,108,-1
CCCNC(=O)c1ccc2c(c1)C1C3CCC(C3)C1C(c1ccccc1)N2 (stereo not drawn),77,0,78,-5
COc1ccccc1CN(C)C(=O)c1ccc(S(=O)(=O)NCc2ccco2)cc1,·,44*,·,·
CS(=O)(=O)Nc1cccc(C2=NN(S(=O)(=O)c3ccc(F)cc3)C(c3cccs3)C2)c1 (stereo not drawn),7.0*,0,103,6
Cc1cccc(NC(=O)[C@@H]2CCCN2C(=O)OC(C)(C)C)c1,102,0,105,11
SMILES,MEKK2 WT-MEK5,GRK2 aptamer HTS,MEKK3 PB1 HTS,MEKK2mut PB1 HTS
CCCCN(C)CCNC(=O)c1cc(-c2cccnc2)nc2ccc(S(=O)(=O)N3CCC(C)CC3)cc12,136*,0,103,14
CCN1CCN(CCCNC(=O)c2ccc(/C=C3/Oc4ccccc4N(Cc4cccc(C)c4)C3=O)cc2)CC1,169*,0,105,34*
Nc1ncnc2c1ncn2[C@@H]1O[C@H](CNCc2ccccc2OCc2ccc(Cl)cc2Cl)[C@@H](O)[C@H]1O,·,0,·,·
O=C(COc1ccccc1[N+](=O)[O-])N/N=C/c1ccncc1,88,1,94,-12
CCc1nn(C(CC)C(=O)NCC(C)c2ccccc2)c(=O)c2cc3occc3n12 (stereo not drawn),101,·,102,0
O=S(=O)(N/N=C/c1ccc2c(c1)OCO2)c1ccc(Br)cc1,100,0,100,5
CCN(CC)c1ccc(C=NCCNS(=O)(=O)c2ccc(C)cc2)cc1,-6.0*,0,98,7
CSCC[C@H](NS(=O)(=O)c1ccc(C)cc1)C(=O)N1CCC(C(=O)N[C@H](C(=O)O)c2ccccc2)CC1,98,0,99,1
Oc1ccc2ccccc2c1C=Nc1cc(C(F)(F)F)ccc1N1CCCC1,6.0*,1,95,17
NC(=O)c1c(NC(=O)C2CC=CCC2C(=O)O)sc2c1CCCCC2 (stereo not drawn),100,48*,96,4
CC(=O)c1ccc(NC(=O)c2ccc(NC(=O)c3ccco3)cc2)cc1,95,77*,98,-6
Nc1ccc(-c2c3ccc(=O)cc-3oc3cc(O)ccc23)cc1C(=O)O,132,1,106,27*
CCOC(=O)c1c(C)[nH]c(C(C)=NNC(=O)Cn2nc(C)cc2C)c1C,·,0,·,·
Cc1nnc(NC(=O)CSc2nccn2Cc2ccccc2)s1,105,86*,101,1
CN(C)CCCN(C(=O)c1ccc([N+](=O)[O-])o1)c1nc2cc3c(cc2s1)OCO3,113,55*,105,11
CC(=O)NS(=O)(=O)c1ccc2c(c1)C(=O)c1cc(S(=O)(=O)NC(C)=O)ccc1-2,-8.0*,4,98,-3
Cc1nc2ccc(CN(C)c3ccc(C(=O)N[C@@H](CCC(=O)O)C(=O)O)s3)cc2c(=O)[nH]1,106,53*,104,4
N#C/C(C(=O)N1CCCCC1)=C1/N=C(N)c2ccccc21,100,100*,99,-2
CCCCc1nc2sc3c(SCC(=O)NCc4ccco4)ncnc3c2c2c1CCC2,96,2,95,2
Cc1ccc(C(=O)N/C(=C\c2ccccc2)C(=O)OCc2ccccc2)cc1,87,1,98,-6
Cc1cccc(C(=O)N2CCc3cc(-c4csc(NC(=O)CN5CCCC5)n4)ccc32)c1,121,0,105,25*
Cc1ccc(Sc2ccc(CN3CCCC3)cc2[N+](=O)[O-])cc1,134,0,98,12
COc1ccc(S(=O)(=O)N2N=C(c3cccc(NS(C)(=O)=O)c3)CC2c2ccco2)cc1 (stereo not drawn),14*,0,100,21
COC(=O)c1ccc(NC(=O)c2ccc(NC(=O)c3ccco3)cc2)cc1,94,83*,99,-4
N#C/C(=C\c1sc(N2CCOCC2)nc1-c1ccccc1)C(=O)Nc1cccc2ccccc12,92,·,135*,5
O=C(Nc1nc(-c2ccc(S(=O)(=O)N3CCCCCC3)cc2)cs1)c1ccccc1,93,3,101,0
Cn1nc(C(=O)NCc2ccccc2Cl)c2c1-c1ccccc1S(=O)(=O)C2,86,3,83,-20
CCOc1ccc(NC(=S)NCC(c2cccnc2)N2CCOCC2)cc1 (stereo not drawn),93,2,99,-3
